Experimental data: PubChem BioAssay (NCATS)
Values joined by “and” are separate entries in the source; they are usually repeats but may differ in a detail not shown here. Equal entries are not always repeated. Results filed as inconclusive are left out. Where a structure was tested more than once in an assay, its records may differ in their call. Unmarked numbers belong to inactive results. Calls follow the shape of the dose curve; as a rule, active = well fitted inhibition curve with a large enough effect; inconclusive = small, poorly fitted or top-dose-only effect; inactive = flat fitted curve, though single readings scatter.

Experiment: Drug repurposing screens with cells derived from glioblastoma tumor samples (AID 1345199); also: nearly all actives have a fitted effect of over 40% in size
Settings: GBM patient neurospheres viability, ATP luminescence, 48 h; at 45.9 µM (top of the series); tumour line B
Procedure, shortened: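 Primary testing used CD133+ neurospheres from four GBM patients, seven concentrations, 48 h exposure and ATP-based viability; confirmation added three slower-growing patient lines.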
% is scaled to controls: 0 for no effect and ±100 for the full control effect.

| Compound | activity, negative = cell killing |
| --- | --- |
| C[C@H](CN1CCCC1)C(=O)c1ccc(C(F)(F)F)cc1 | -26.9% |
| CN1C(CSCC(F)(F)F)Nc2cc(Cl)c(S(N)(=O)=O)cc2S1(=O)=O (stereo unspecified) | -3.33% |
| O=C(O)c1ccccc1S | 0.0031% |
| C[C@@]12CCC[C@H]1[C@@H]1CC[C@H]3C[C@@H](O)CC[C@]3(C)[C@H]1CC2 | -21.2% |
| CO[C@@H]1[C@@H](O[C@@H]2O[C@H](C)[C@@H](O[C@H]3C[C@@](C)(O)[C@@H](O)[C@H](C)O3)[C@H](N(C)C)[C@H]2O)[C@@H](CC=O)C[C@@H](C)[C@@H](O[C@@H]2CC[C@H](N(C)C)[C@@H](C)O2)/C=C/C=C/C[C@@H](C)OC(=O)C[C@H]1OC(C)=O | -18.6% |
| Cc1cc(O)c2c(O)c3c(O)cccc3cc2c1 | -27.7% |
| COc1cc(C=O)ccc1O | -12.2% |
| CCN1C(=O)c2ccccc2C1Nc1ccc(OCCN2CCCCC2)cc1 (stereo unspecified) | -27.4% |
| N#C/C(=C1/SC[C@@H](c2ccc(Cl)cc2Cl)S1)n1ccnc1 | -20.5% and -14.1% |
| Oc1ccccc1 | 8.9% |
| COC(=O)C1=C(C)NC(COC(N)=O)=C(C(=O)OC(C)C)C1c1cccc(Cl)c1Cl (stereo unspecified) | 0.976% |
| O=C(O)CCC(=O)OC[C@@H](NC(=O)C(Cl)Cl)[C@H](O)c1ccc([N+](=O)[O-])cc1 | -13.2% |
| Cc1ncc(CO)c(CO)c1O | 0.285% |
| CCCCC(=O)OCC(=O)[C@H]1[C@H](C)C[C@H]2[C@@H]3C[C@H](F)C4=CC(=O)C=C[C@]4(C)[C@@]3(F)[C@@H](O)C[C@@]21C | -0.839% |
| CN1CCC(N(Cc2cccs2)c2ccccc2)CC1 | -22.4% |
| CC(=O)[C@@]1(O)CC[C@H]2[C@@H]3C[C@H](C)C4=CC(=O)CC[C@]4(C)[C@H]3CC[C@@]21C | -5.63% |
| c1ccc(C(O[C@H]2CCCN(CCc3ccc4c(c3)OCO4)C2)c2ccccc2)cc1 | -23.2% |
| NC(=O)COCCN1CCN(C(c2ccccc2)c2ccc(Cl)cc2)CC1 (stereo unspecified) | -14% |
| O=C(COCCOCCOCC(=O)Nc1c(I)cc(I)c(C(=O)O)c1I)Nc1c(I)cc(I)c(C(=O)O)c1I | -4.03% |

Same assay, conditions: GBM patient neurospheres viability, ATP luminescence, 48 h; at 45.9 µM (top of the series); tumour line D

| Compound | activity, negative = cell killing [%] |
| --- | --- |
| O=C(O)c1ccccc1S | 6.57 |
| COc1cc(C=O)ccc1O | 2.3 |
| Oc1ccccc1 | -14.6 |
| O=C(O)CCC(=O)OC[C@@H](NC(=O)C(Cl)Cl)[C@H](O)c1ccc([N+](=O)[O-])cc1 | -13.5 |
| Cc1ncc(CO)c(CO)c1O | -6.71 |
| CCCCC(=O)OCC(=O)[C@H]1[C@H](C)C[C@H]2[C@@H]3C[C@H](F)C4=CC(=O)C=C[C@]4(C)[C@@]3(F)[C@@H](O)C[C@@]21C | -9.99 |
| CC(=O)[C@@]1(O)CC[C@H]2[C@@H]3C[C@H](C)C4=CC(=O)CC[C@]4(C)[C@H]3CC[C@@]21C | -15.6 |
| O=C(COCCOCCOCC(=O)Nc1c(I)cc(I)c(C(=O)O)c1I)Nc1c(I)cc(I)c(C(=O)O)c1I | -4.14 |

Same assay, conditions: GBM patient neurospheres viability, ATP luminescence, 48 h; at 46.1 µM (top of the series); tumour line C

| Compound | activity, negative = cell killing [%] |
| --- | --- |
| C[C@H](CN1CCCC1)C(=O)c1ccc(C(F)(F)F)cc1 | -22.1 |
| CN1C(CSCC(F)(F)F)Nc2cc(Cl)c(S(N)(=O)=O)cc2S1(=O)=O (stereo unspecified) | -15.1 |
| O=C(O)c1ccccc1S | 1.53 |
| Cc1cc(C(C)(C)C)c(O)c(C(C)(C)C)c1 | -15.8 |
| COc1cc(C=O)ccc1O | -15.5 |
| Oc1ccccc1 | -15.8 |
| O=C(O)CCC(=O)OC[C@@H](NC(=O)C(Cl)Cl)[C@H](O)c1ccc([N+](=O)[O-])cc1 | -13.1 |
| Cc1ncc(CO)c(CO)c1O | 3.74 |
| CCCCC(=O)OCC(=O)[C@H]1[C@H](C)C[C@H]2[C@@H]3C[C@H](F)C4=CC(=O)C=C[C@]4(C)[C@@]3(F)[C@@H](O)C[C@@]21C | 14.8 |
| CC(=O)[C@@]1(O)CC[C@H]2[C@@H]3C[C@H](C)C4=CC(=O)CC[C@]4(C)[C@H]3CC[C@@]21C | -11.3 |
| O=C(COCCOCCOCC(=O)Nc1c(I)cc(I)c(C(=O)O)c1I)Nc1c(I)cc(I)c(C(=O)O)c1I | 15.8 |

Same assay, conditions: GBM patient neurospheres viability, ATP luminescence, 48 h; at 91.6 µM (top of the series); tumour line B

| Compound | activity, negative = cell killing [%] |
| --- | --- |
| CCCCC(CC)COC(=O)c1ccccc1C(=O)O (stereo unspecified) | -11.6 |
| O=C(NO)c1ccccc1 | -25.1 |
| COC(=O)c1c(Cl)c(Cl)c(C(=O)OC)c(Cl)c1Cl | -13.9 |
| CCCC(=O)c1cc(O)c(O)cc1O | -19.8 |
| CC(C)(c1ccc(O)cc1)c1ccc(O)cc1 | -24 |

Same assay, conditions: GBM patient neurospheres viability, ATP luminescence, 48 h; at 91.6 µM (top of the series); tumour line D

| Compound | activity, negative = cell killing [%] |
| --- | --- |
| CCCCC(CC)COC(=O)c1ccccc1C(=O)O (stereo unspecified) | -15.6 |
| O=C(NO)c1ccccc1 | -20.6 |
| COC(=O)c1c(Cl)c(Cl)c(C(=O)OC)c(Cl)c1Cl | -16.3 |
